TRHR ag: agonists of human TRH receptor. actives 0.18% (n = 360,000). TRHR cells, calcium flux fluo-8, FDSS agonist mode. AID 493084. activation, % at 2 µM. P34981; note: 0% is about no effect
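In this calcium-flux screen, cells bearing human TRHR are dye-loaded with fluo-8, baselined for 10 cycles, then exposed to library compounds; positive kinetic calcium responses during the agonist phase mark hits, with TRH as control.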
D1 agonist: activates the human D1 dopamine receptor | HEK293 T-REx D1 cells, calcium flux, agonist mode | activation, % at 2 µM | actives 1% (n = 360,000) | AID 504660; note: 0% is about no effect
Target sequence (P21728 whole entry, looked up): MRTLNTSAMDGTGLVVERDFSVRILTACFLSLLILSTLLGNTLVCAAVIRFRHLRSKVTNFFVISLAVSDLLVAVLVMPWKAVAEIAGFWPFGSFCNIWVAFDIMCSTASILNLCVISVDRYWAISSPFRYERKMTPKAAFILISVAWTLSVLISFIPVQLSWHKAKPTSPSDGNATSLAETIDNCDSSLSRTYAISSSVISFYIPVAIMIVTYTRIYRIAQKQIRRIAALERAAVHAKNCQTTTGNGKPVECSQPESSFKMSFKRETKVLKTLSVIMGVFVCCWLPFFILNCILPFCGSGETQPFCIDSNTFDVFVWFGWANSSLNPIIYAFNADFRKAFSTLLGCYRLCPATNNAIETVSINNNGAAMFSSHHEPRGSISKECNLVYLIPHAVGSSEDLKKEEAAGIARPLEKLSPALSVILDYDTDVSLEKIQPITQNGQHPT
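Agonism was scored from calcium flux recorded over 180 s (1 read/s) after pintool compound addition, following a 10-cycle baseline. Cells were inducible force-coupled HEK293 TREx D1, plated overnight at 30 C and loaded with no-wash calcium dye.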
D1 potentiator: enhances dopamine response at the human D1 receptor. actives 0.036% (n = 360,000). potentiation, % at 10 µM. P21728. HEK293 TREx D1 cells, calcium flux, dopamine EC20 potentiation; in the data active = potentiation above about 30%; note: 0% is about no effect
TRHR enhancer: allosterically enhances the human TRH receptor; P34981; TRHR cells, fluo-8 calcium fluorescence, EC20 TRH enhancement; enhancement, % at 2 µM; actives 0.66% (n = 360,000); in the data active = enhancement above about 30%; note: 0% is about no effect
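TRHR-expressing cells loaded with fluo-8 calcium dye were read kinetically (ex 480/em 530) during compound addition, then stimulated with an EC20 of TRH (10 nM final). Enhancement of the Gq-mediated intracellular calcium response was scored.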
D1 antag: antagonists of human D1 dopamine receptor; P21728; HEK293 TREx D1 cells, calcium flux, dopamine EC80; hits give low values; activity change, negative = inhibition, % at 10 µM; actives 3.2% (n = 360,000); AID 504652; in the data active = activity change below about -30%; note: % is set by controls: 0 for no effect and ±100 for the full control effect
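Tetracycline-induced HEK293 Trex D1 cells, force-coupled to calcium, dye-loaded; compounds added and read 180 s, then EC80 dopamine added and calcium flux tracked kinetically another 180 s.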
Starred values were filed as active, the others as inactive; . = no result given; ! = a repeat was not active. Only some compounds are listed: those with a hit (about 4.7% of all), similar ones and a draw of the others. Cut-off read from the data, not from the text of the source, unless noted: active = activation above about 30%; inactive = the rest.

SMILES | TRHR ag | D1 agonist | D1 potentiator | TRHR enhancer | D1 antag
COc1ccc(-c2nc(CN3CCC(C(=O)NCCCOC(C)C)CC3)c(C)o2)cc1OC | 0 | 0 | -3 | 1 | 3
Cc1ccc(NC(=O)Cn2nc(C)c([N+](=O)[O-])c2C)cc1Cl | 1 | 17 | -13 | 0 | 0
CCOC(=O)C1=C(CN2CCCCCC2)NC(=O)NC1c1ccc2c(c1)OCO2 (configuration not stated) | 0 | 7 | -1 | -6 | 11
Cc1ccc(-n2nc(-c3ccc(OC(F)(F)F)cc3)cc2N)cc1C | -1 | 3 | -4 | -7 | -32*
O=C(CSc1nnnn1-c1cccc(Cl)c1)Nc1ccc2c(c1)CCC2 | 0 | 5 | 8 | 12 | 17
Cc1cccc(OCC(=O)Nc2ccc3nc(C)sc3c2)c1 | 0 | 9 | -10 | 10 | -33*
O=C(Nc1cccc(Cl)c1)c1cc2c(=O)[nH]c3ccccc3c2s1 | 2 | -2 | 6 | -6 | -17
COCCn1c(C)cc(O)c(C(c2ccccc2OC)N2CCN(c3ccccc3)CC2)c1=O (configuration not stated) | 0 | 0 | -3 | 45* | -23
Nc1ccc2c(c1)OC1(CCCC1)O2 | 0 | 1 | -3 | 4 | -37*
COC(=O)c1ccc(N(CC(=O)NC2CCCC2)C(=O)CNC(=O)c2cccs2)cc1 | 0 | 1 | 30* | 4 | 21
Cc1ccc(-n2c(C)n[nH]c2=S)cc1 | 0 | 0 | 0 | 11 | 14
CC1CCCC(NC(=O)C2CCCN2S(=O)(=O)c2cccc3nsnc23)C1C (configuration not stated) | 1 | 2 | . | 36* | 17
O=C(CSc1nccn1Cc1ccco1)Nc1cccc(F)c1 | -1 | 31*! | 1 | 1 | 0
COc1ccc(-c2csc(NC(C)=O)n2)cc1OC | 0 | 0 | 1 | 0 | 7
COc1cc(/C=N/NC(=O)CC2(C)OCCCO2)ccc1OCc1ccc(Cl)cc1Cl | 1 | 10 | -2 | 1 | 0
COc1ccccc1C1CCN(Cc2ccccc2)CC1 | 0 | -1 | -22 | -2 | -46*
Cc1ccc(NC(=O)Cn2c(=O)n(CCC(=O)NCc3ccc4c(c3)OCO4)c(=O)c3sccc32)c(C)c1 | 0 | 2 | 0 | 2 | -34*
Cc1ccc(-c2nnc(Nc3ccc(Cl)c(Cl)c3)c3ccccc23)cc1S(=O)(=O)NCCO | -2 | 6 | -2 | 8 | -49*
CC(/C=C\c1cccnc1)=C/C(=O)O | 1 | 3 | -10 | -3 | -62*!
CCOc1ccc(CCNC(=O)c2ccc(C)c(-n3cnc4cccnc43)c2)cc1 | 0 | -1 | -1 | 8 | -31*
COC(=O)c1cccc(-n2c(C)cc(C=O)c2C)c1 | -2 | 3 | -4 | -5 | -30*
N#Cc1ccc(NC(=O)c2cc(-c3cccc(Cl)c3)on2)cc1 | -2 | -1 | 0 | 12 | -1
COc1cc(C2CC(=O)Oc3c(C(CCN4CCOCC4)c4ccc(N(C)C)cc4)c(OC)cc(OC)c32)cc(OC)c1OC (configuration not stated) | 0 | 2 | -1 | 1 | 36
O=C(Nc1ccc2c(c1)OCCO2)C1CCCN(S(=O)(=O)c2cccc3nsnc23)C1 (configuration not stated) | 0 | 0 | 38* | 19 | -36*
Oc1ccc(Br)cc1/C=N/n1c(C2CCCCC2)n[nH]c1=S | -1 | 37* | 3 | 3 | -8
SMILES | TRHR ag | D1 agonist | D1 potentiator | TRHR enhancer | D1 antag
CC(C)Cc1ccc(C(C)C(=O)Nc2cccnc2)cc1 (configuration not stated) | 10 | 75* | -5 | -7 | -51*
Cn1cnc2c1c(=O)[nH]c(=O)n2Cc1ccccc1 | 2 | 3 | 0 | -3 | -1
Cc1ccc(C(=O)O)cc1NC(=S)NCCc1ccccc1 | 1 | -1 | 7 | 6 | 8
O=C(NCc1nnc(-c2cc3ccccc3[nH]2)o1)c1ccccc1 | 0 | 3 | -4 | -5 | -11
N#Cc1ccccc1Sc1ccccc1C(=O)OCC(N)=O | 1 | 3 | 2 | 4 | -5
CCc1cccc(NC(=O)c2cc3c(=O)oc4ccc(C)cc4c3s2)c1 | 1 | 1 | -3 | 3 | 5
COc1cc2c(c(OC)c1OC)-c1c(cc3c(c1OC)OCO3)C[C@H](C)[C@@](C)(O)C2 | -1 | 0 | -5 | 12 | -11
COc1ccccc1CNC(=O)COC(=O)c1c[nH]c2ccccc12 | 0 | 45* | -19 | 6 | -41*
COc1ccc(CNC(=O)c2ccc3c(c2)N(C)C(=O)C2CCCCN32)cc1OC (configuration not stated) | 0 | 1 | 5 | 3 | 8
Cc1ccc(-n2nc(C)c(C(=O)NCCCN3CCN(c4cccc(Cl)c4)CC3)c2-n2cccc2)cc1 | 1 | 3 | -1 | 10 | -1
CCCn1c(SCC(=O)c2ccc3c(c2)OCCO3)nnc1-c1ccco1 | 0 | 4 | 3 | 4 | -36*
CC(=O)OCCn1c2nc(=O)[nH]c(=O)c-2nc2cc(C)c(C)cc21 | 161* | 482* | 30 | 124* | 5
CCc1ccc2oc(C(=O)Nc3cccc(Cl)c3C)cc(=O)c2c1 | -1 | -1 | 3 | 2 | -10
Cc1cc(NC(=O)C(C)C)cc(-c2nc3ncccc3o2)c1O | 0 | 0 | -3 | 4 | -11
CC(C)Cn1c(CCNC(=O)c2ccco2)nc2ccccc21 | 0 | 0 | 3 | -3 | -7
CCCCCCSc1ccc(-c2nc3ccc(C)cn3c2NCc2ccccc2)cc1 | 0 | 0 | -10 | -1 | -36*
N=c1c2c(-c3ccccc3)c(-c3ccccc3)n(Cc3ccco3)c2ncn1Cc1ccco1 | 6 | 38* | -3 | -1 | 5
CSCC[C@H](NC(=O)OC(C)(C)C)C(=O)N/N=C/c1ccc2nccnc2c1 | 0 | 1 | -5 | -3 | 3
O=C(O)CCc1nn2cc(-c3ccccc3)nc2[nH]c1=O | 0 | 1 | -5 | -1 | -79*
O=C(CN1CCN(C2CCCCC2)CC1)c1ccc2cc[nH]c2c1 | 0 | 1 | 4 | -2 | -36*
CCCCc1cc(=O)oc2cc(C)cc(OCC(=O)N3CCC(C(=O)O)CC3)c12 | 0 | 1 | 23 | -4 | -4
Cc1c(Cl)cccc1-n1ncc(C(=O)NCCN2CCN(C)CC2)c1C1CCN(C(=O)OC(C)(C)C)CC1 | 1 | 4 | 2 | 24 | 13
COc1ccc(OCC(=O)NNC(=O)Cn2c(=O)cnc3ccccc32)cc1 | 0 | 0 | 2 | -3 | -8
Cc1cc(N2CCN(C)CC2)nc2ccc(NC(=O)Nc3ccc(Cl)cc3)cc12 | 1 | 18 | -5 | 3 | -15
Cc1noc(/C=C/c2ccco2)c1S(=O)(=O)N1CCC(C(=O)NCc2ccco2)CC1 | -1 | 4 | -4 | -3 | -15
CCCN1CCN(c2ncnc3sc(C(=O)Nc4c(C)cc(C)cc4C)c(C)c23)CC1 | 0 | 0 | 1 | -1 | -1
O=c1[nH]c(=O)n(CCO)c2nnn(Cc3ccccc3)c12 | 0 | 3 | -9 | 2 | -31*
